# Assay results as given in the supplement of paper PMC10338343.
# ± gives the standard deviation.
# Experiments:
# [1] = test system: MILI (PIWIL2) piRISC loaded with L1MC piRNA (26 nt); test: pre-steady-state target cleavage rate (min^-1); guide: L1MC piRNA 5'p-UAACUAAAUACUAUGCAAGCUGUAGG; higher = faster piRNA-guided slicing of the target; conditions: auxiliary factor: 500 nM mouse GTSF1
# In short: (§1)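 The pre-steady-state cleavage rate was obtained by Cleave-'n-Seq with a burst-and-steady-state fit. A transcribed, DNA-blocked target RNA library (0.1 nM) was mixed with 1 nM active affinity-purified piRISC carrying one synthetic guide, with or without 500 nM GTSF1 partner protein, in HEPES–potassium acetate buffer at 33 °C for 0–8 or 0–960 min. Uncleaved targets were sequenced and normalised to depth and to weakly complementary targets, with three trials pooled and k3 capped at 0.0001 min^-1.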
# [2] = test system: EfPiwi piRISC loaded with L1MC piRNA (26 nt); test: pre-steady-state target cleavage rate (min^-1); auxiliary factor: 500 nM Ephydatia muelleri Gtsf1; guide: L1MC piRNA 5'p-UAACUAAAUACUAUGCAAGCUGUAGG; MIWI and MILI are mouse PIWI proteins and EfPiwi is from a freshwater sponge; tags in brackets are library labels; higher = faster piRNA-guided slicing of the target
# In short: as §1
Sequence,pre-steady-state target cleavage rate [1],pre-steady-state target cleavage rate [2]
UCCUCCUACAGCUUGCAUAGUUAUUAGUAA,0.031 ± 0.011,0.00524 ± 0.0028
UCCUGGAACAGCUUGCAUAGAAUUUAGAUA,0.0527 ± 0.018,0.00187 ± 0.0015
UCCUGCUACAGCUUGCAAAGUAUUUACAAA,0.0731 ± 0.018,0.00394 ± 0.0025
UCCUGGAACAGGUUGCAUAGUAUUUAGAUA,0.136 ± 0.025,0.00362 ± 0.0019
UCCUGGAACAGCUAGCAUACUAUUUAGUUA,0.0692 ± 0.011,0.0045 ± 0.0019
UCCUCCUUGUGCUUGCAUAGUAUUUACAAA,0.0181 ± 0.0068,0.00376 ± 0.0032
UCCUGCUACAGCUUGCAUAGUAUUUACAUA,0.157 ± 0.041,0.0023 ± 0.0023
UCCUGCUACAGCUUGCAUAGUAUUUUGAAA,0.112 ± 0.029,0.0045 ± 0.0018
UCCUGCUACAGCUUGCAUAGUAAUUAGUAA,0.133 ± 0.025,0.00441 ± 0.0018
UCCUGCUACAGCUUGCAAAGUUUUUAGUUA,0.0201 ± 0.0069,0.00207 ± 0.002
UCCUCCUACAGCUUGCAUAGUAUUUUGUAA,0.092 ± 0.019,0.0056 ± 0.003
UCCUCCUUCAGCUUGCAUAGUAUUUUCAAA,,0.00259 ± 0.0024
UCCUGCUACUGCUUGCAUAGUAUAUAGUUA,0.121 ± 0.018,0.00619 ± 0.0031
UCCUGGAUGAGCUUGCAUAGCAUUUAGUUA,0.0853 ± 0.016,0.0029 ± 0.0019
UCCUGGAUCAGCUUGCAUAUUAUUUAGUUA,0.0736 ± 0.0095,0.0367 ± 0.011
UCCUCCUACAGCUUGCAUACUAUUUAGUAA,0.0473 ± 0.012,0.00454 ± 0.0033
UCCUGGAACAGCUUGCAUACUAUUUAGUAA,0.0934 ± 0.025,0.00398 ± 0.0022
UCCUGCUACAGCAUGGAUAGUAUUUAGUUA,,0.00804 ± 0.0023
UCCUGCUACAGCUUGCAUAGGAUUUAGUUA,0.00856 ± 0.0037,0.00356 ± 0.001
UCCUCCAACAGCUUCCAUAGUAUUUAGUUA,0.0545 ± 0.017,0.00439 ± 0.0021
UCCUCCUAGAGCUUGCAUAGUAUUUACAAA,0.0915 ± 0.027,0.00252 ± 0.0019
UCCUCCUAGAGCUUGCAUAGAAUUUAGUUA,0.0513 ± 0.0099,0.00468 ± 0.0013
UCCUGGAUGUCCUUGCAUAGUAUUUAGUCUA,0.0325 ± 0.01,0.00301 ± 0.0024
UCCUGCUACAGCAUGCAUACUAUUUAGUUA,0.148 ± 0.028,0.00525 ± 0.0021
